Screening results as filed in PubChem.
BL2 CD40 inh = CD40 pathway inhibition in BL2 cells. BL2 NF-kB luciferase reporter, CD40L-induced, 4 h. inhibition, % at 10 µM. 83,000 compounds, 0.94% hits. AID 1053188;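 active = mean inhibition of at least 50% with a set share of replicates also reaching that level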;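 also: 0% = neutral control wells and 100% = IKK inhibitor VII at 50 µM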
Active calls of the source: *; ! = a repeat was not active; [ ] = remark or other dose. The full list was thinned out, with hits kept by preference.

SMILES | BL2 CD40 inh
O=c1c(Cc2ccc(F)cc2)c(O)ccn1CCc1ccccn1 | 0
CCCCC(=O)Nc1ncc([N+](=O)[O-])s1 | -24
CCOc1ccc(CCNC(=O)C2CC(=O)N(Cc3ccc(C)cc3)C2)cc1OCC (centres undefined) | -11
N#C[C@H]1[C@@H](c2ccc(C#Cc3ccccc3F)cc2)[C@@H](CO)N1C(=O)C1CCC1 | 8
c1ccc(-c2nc(NCCCn3ccnc3)c3ccccc3n2)cc1 | 18
COc1ccc(OC)c2sc(N(CCCN(C)C)C(=O)CCS(=O)(=O)c3ccccc3)nc12 | 81*
O=C(C1CC1)N1C[C@@H]2N[C@H](C1)C2c1ccc(-c2ccccc2F)cc1 (some centres undefined) | 83*!
Cc1cc(C(=O)NCC(=O)OC(C)C(=O)N2CCOCC2)ccc1[N+](=O)[O-] (centres undefined) | -2
Cc1cccnc1NCc1ccc(O)c2ncccc12 | 59*
Cc1ccc(-n2cnnn2)c2cccnc12 | 2
Cc1cc(C(=O)OC(C)C(=O)Nc2cccc(Cl)c2)on1 (centres undefined) | -24
CCOc1ncccc1C(=O)NNC(=O)c1csc(N2CCOCC2)n1 | 7
N=c1c2ccccc2nc2n1CCCCCCC2 | -2
C[C@H]1CN(C)C(=O)Cc2cc(N(C)C)ccc2O[C@H]1CN(C)C(=O)OC(C)(C)C | 6
O=C(Nc1cccc(NC(=O)C2CC3CCCC(C2)C3=O)n1)C1CC2CCCC(C1)C2=O (centres undefined) | 6
CC1(C)CC(=Cc2ccccc2[N+](=O)[O-])C(=O)c2ccccc21 | -21
Cc1cc(C(F)(F)F)nn1CC(=O)Nc1ccc(Br)c2cccnc12 | -2
Cc1ccc(CONC(=O)c2ccc([N+](=O)[O-])cc2)cc1 | -21
O=C(NC1CCCCCCC1)c1cccc(S(=O)(=O)N2CCOCC2)c1 | 1
O=C(O)CCC(=O)c1ccc2c(c1)OCCO2 | -13
C=C1C(=O)OC2C1C(OC(=O)C(C)=CC)CC(=C)C1C(O)C3OC3(C)C21O (centres undefined) | 33
OCCCNc1ncnc2sc3c(c12)CCN(Cc1ccccc1)C3 | 4
N#Cc1ccc(-c2ccc3c(c2)[C@H]2[C@H](CCN2C(=O)C2CCC2)[C@@H](CO)N3)cc1 | 47
CN(C)/C=N/c1ncc(C(=O)c2ccc3ccccc3c2)s1 | -45
O=C(Nc1ccccn1)c1ccc(C(=O)c2ccccc2)cc1 | -13
SMILES | BL2 CD40 inh
CCc1nnc(NS(=O)(=O)c2ccc(Nc3ccc([N+](=O)[O-])c4nonc34)cc2)s1 | 16
COc1ccc(C2=NN(C(=O)CN3CCCCC3)C(c3ccc(C)cc3)C2)cc1 (centres undefined) | -5
COc1ccc(/C=N/Nc2ncccc2[N+](=O)[O-])c(OC)c1 | 68*
COc1ccc2cc3c(N)nn(C(=O)c4cccc(F)c4)c3nc2c1 | -1
O=C(Nc1ccccc1)N1CCN2C(=O)c3ccccc3C12c1ccccc1 (centres undefined) | 9
O=S(c1ccccc1O)S(=O)c1ccccc1O (centres undefined) | 82*
O=C(N/N=C/c1ccc[nH]1)c1ccccc1OCc1ccccc1Cl | -12
NC(=O)C(c1ccc(Cl)cc1)c1ccc(Sc2ccccc2)nn1 (centres undefined) | 4
CC(C)NC(=O)N1[C@H](C#N)[C@@H](c2ccc(C#CC3CCCCC3)cc2)[C@H]1CO | 2
Nc1ncnc2nc(-c3ccc(N4CCOCC4)nc3)cc(-c3cccc(Br)c3)c12 | -20[25 µM]
c1ccc(-c2csc(-c3ccc(-c4csnn4)cc3)n2)cc1 | -37
c1ccc(CCc2nc(-c3ccccn3)no2)cc1 | -80
O=S(=O)(NCc1cccs1)c1ccc(Cl)s1 | 0
CC12C(=O)OC(=O)C1(C)C1CCC2O1 (centres undefined) | 74*[25 µM]
COc1cc(OC)c(OC)cc1/C=C/c1ccnc2ccccc12 | -1
O=C(NC(=O)c1ccccc1)Nc1ccccn1 | 108*
Cc1ccc(S(=O)(=O)c2ccc([N+](=O)[O-])o2)cc1 | 109*
COc1ccc(-c2cc(=O)c3c(C)cc(O)cc3o2)cc1 | -60
O=C(C[C@H]1C[C@@H]2c3cc(NC(=O)Nc4ccccc4)ccc3O[C@@H]2[C@H](CO)O1)NCc1ccccc1 | -14[25 µM]
CC(=O)N(C)c1ccc(C=C2C=Cc3ccccc32)cc1 | 72*
